High-throughput results (PubChem BioAssay)
Cav3 T inh – blocks human Cav3.2 T-type calcium channel. O95180. Cav3.2-expressing cells, Fluo-4 calcium fluorescence FDSS; active compounds read low. B-score at 10 µM. 100,000 compounds, 4% hits;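 active means single-dose well whose peak fluorescence ratio is a statistical outlier from its plate by either plate-standardised score or position-corrected B-score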
CYP2C19 activ – activators of human cytochrome P450 2C19; P33261; recombinant CYP2C19, luciferin-H EGE luminescence; active compounds read high; 0 = fully inhibited enzyme, 1 = untreated enzyme; activation factor at 5 µM; 96,000 tested, under 10 active;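 active means activation factor of at least 2 at 5 µM in the primary screen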;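 further: 0 = wells with 2.5 mM tranylcypromine and 1 = vehicle-only wells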
CYP2C9 act – CYP2C9 (human) activation. P11712. recombinant CYP2C9, luciferin-H conversion, luminescence; active compounds read high; factor 1 = untreated enzyme, 0 = blocked. activation factor at 5 µM. 96,000 compounds, 1.4% hits;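 active means activation factor of 2 or more for CYP2C9 at a 5 µM dose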;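 further: 0 = sulfaphenazole-blocked wells and 1 = vehicle-only wells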
Target sequence (P11712 whole entry, looked up): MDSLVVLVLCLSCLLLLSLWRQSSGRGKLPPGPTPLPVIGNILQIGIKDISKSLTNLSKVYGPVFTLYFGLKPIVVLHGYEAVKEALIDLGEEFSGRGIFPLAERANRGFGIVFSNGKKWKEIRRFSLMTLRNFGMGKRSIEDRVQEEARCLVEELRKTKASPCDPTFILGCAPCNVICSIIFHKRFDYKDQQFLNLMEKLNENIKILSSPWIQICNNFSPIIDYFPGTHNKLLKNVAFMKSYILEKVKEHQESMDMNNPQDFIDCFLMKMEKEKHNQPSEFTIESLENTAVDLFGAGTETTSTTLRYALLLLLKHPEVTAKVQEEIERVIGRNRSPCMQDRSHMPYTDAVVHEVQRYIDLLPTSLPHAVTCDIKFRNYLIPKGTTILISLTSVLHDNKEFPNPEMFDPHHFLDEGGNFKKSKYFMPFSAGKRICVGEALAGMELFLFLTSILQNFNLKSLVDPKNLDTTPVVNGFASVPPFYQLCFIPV
CYP2C9 inh – human CYP2C9 inhibition; inhibition, % at 5 µM; 96,000 compounds, 20% hits; CYP2C9 Supersomes, luciferin-H conversion, luminescence;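 active means blocking of liver enzyme CYP2C9 beyond about 50% at 5 µM, limit read from the data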
CYP2C19 inhib – blocks human cytochrome P450 2C19. P33261. CYP2C19 Supersomes, luciferin-H EGE luminescence, 30 min. inhibition, % at 5 µM. 96,000 compounds, 21% hits. AID 778;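 active means CYP2C19 inhibition above a set limit at 5 µM in the primary screen, cut at about 50% in these data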;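 further: plate controls were negative control wells for no effect and 2.5 mM tranylcypromine positive control for full effect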
* marks the source's active call; other numbers are inactive results; . = not tested or not shown. Sampled rows, rich in hits. Any-hit rate of the full collection: about 27%.

SMILES | Cav3 T inh | CYP2C19 activ | CYP2C9 act | CYP2C9 inh | CYP2C19 inhib
COC(=O)c1cc(C(=O)c2cccc(Cl)c2Cl)cn1C | -1.3 | 0.1 | 2* | -96 | 90*
Cc1ccc(C(C)C)cc1C(=O)CC1(O)C(=O)N(C)c2ccccc21 (stereo unspecified) | -1.1 | 0.3 | 0.4 | 59* | 66*
CC1Cc2ccccc2N1S(=O)(=O)c1cccc2nsnc12 (stereo unspecified) | -1.4 | 0.2 | 0 | 99* | 79*
O=C1NC[C@@H](Cc2cccc3ccccc23)N(CCc2cc(C(F)(F)F)cc(C(F)(F)F)c2)C1=O | -1.3 | . | . | . | .
COCC(C)n1c(SCC(=O)N2CCCCC2)nc2ccccc2c1=O (stereo unspecified) | 0.63 | 0.5 | 0.5 | 54* | 46
CCCCN(Cc1ccco1)C(=O)Cn1ncc2c(=O)oc3ccc(C)cc3c21 | 0.23 | 0.7 | 0.8 | 20 | 29
Cc1ccc(-c2noc(CCC(=O)Nc3ccc4c(c3)OCO4)n2)cc1 | 0.035 | 0.8 | 0.7 | 33 | 16
CN(C)c1ccc(N/C=C/C(=O)C(C)(C)C)cc1 | 0.00036 | 1 | 0.7 | 32 | 4
COc1ccc(N2CCN(C(=O)c3ccc4c(c3)OCO4)CC2)cc1 | . | 1 | 0.9 | 13 | -1
Cc1ccc(CN2C(=O)/C(=C3\SC(N4CCOCC4)=NC3=O)c3cc(Br)ccc32)cc1 | . | 1 | 0.6 | 41 | 2
c1ccc(-c2cc3c(ccc4nonc43)nn2)cc1 | 0.1 | 1 | 0.9 | 15 | 5
Nc1cccc2c1C(=O)N(C(=O)c1ccc(Cl)c(S(=O)(=O)N3CCCCCC3)c1)C2=O | -0.32 | 1 | 0.9 | 11 | 4
CC(C)COP(=O)(c1ccc(N(C)C)cc1)C(O)c1ccccn1 (stereo unspecified) | 0.44 | 0.3 | 0.8 | 17 | 67*
CCOc1ccccc1NC(=O)CSc1c(C)n[nH]c1C | -0.032 | 1 | 1.3 | -31 | -2
CS(=O)(=O)Nc1ccccc1C(=O)Nc1cccc(Cl)c1 | -0.62 | 0.5 | 0.3 | 68* | 48
CC(=O)Nc1cccc(S(=O)(=O)N2CCCCCC2)c1 | 0.53 | 0.2 | 2.5* | -148 | 75*
O=C1NC(=Nc2cccc(Cl)c2)SC1Cc1cccc(Cl)c1Cl (stereo unspecified) | 0.12 | 0.9 | 0.8 | 22 | 10
CC(OCC(O)CN(C)CCOc1ccccc1)c1ccc(Cl)cc1 (stereo unspecified) | -1.5 | 0.2 | 0.6 | 37 | 75*
CN(c1ccccc1)S(=O)(=O)c1ccc(C(=O)OCC(=O)NCc2ccco2)cc1 | 0.0055 | 0 | 0.1 | 94* | 97*
O=C1c2ccccc2C(=O)N1Cc1ccc2c(c1)OCO2 | 0.018 | 0.5 | 1.4 | -39 | 54*
Cc1ccc(-c2csc(=S)n2CC(=O)OCC(=O)NCc2ccco2)cc1 | -1.4 | 0.7 | 0.4 | 56* | 28
CC(=O)N1c2ccccc2C(C)(C)C2CCC(C)CC21 (stereo unspecified) | -4.6* | . | . | . | .
CCC1(C)Cc2ccccc2-c2nc(NCCCO)n(-c3ccccc3)c(=O)c21 (stereo unspecified) | -1.9 | 0.5 | 0.8 | 25 | 51*
COc1ccc(CC(=O)Nc2nc3ccccc3s2)cc1S(=O)(=O)N1CCOCC1 | -2.3 | 0.2 | 0.4 | 64* | 76*
CO/N=C/c1ccc(N2CCN(C(=O)c3ccc(F)cc3)CC2)c([N+](=O)[O-])c1 | -0.11 | 0.6 | 0.6 | 42 | 39
SMILES | Cav3 T inh | CYP2C19 activ | CYP2C9 act | CYP2C9 inh | CYP2C19 inhib
COC(=O)C1=C(C(=O)OC)[C@@H]2Nc3ccccc3[C@@]23C[C@@H](C(=O)OC)N=C3N1 | 1.9 | . | . | . | .
Cc1ccccc1OCC(=O)Nc1cccc(N(C)S(C)(=O)=O)c1 | 0.44 | 0.3 | 0.2 | 79* | 69*
Cn1cc([N+](=O)[O-])c(C(=O)Nc2cc(Oc3cccnc3)cc([N+](=O)[O-])c2)n1 | 0.071 | 0.3 | 0.2 | 78* | 72*
CC(NC(=O)Cn1nc(-c2ccccc2)c2ccccc2c1=O)c1ccccc1 (stereo unspecified) | -2 | 0.1 | 0.8 | 25 | 89*
COc1ccc(-n2c(SCC(=O)N3CCCCC3C)nnc2-c2cccnc2)cc1 (stereo unspecified) | 1.4 | 0.6 | 0.6 | 43 | 42
CCc1ccc(/C=C/C(=O)c2cc(Br)ccc(=O)c2O)cc1 | -3.5 | 0.7 | 0.6 | 40 | 27
O=C(CN(Cc1ccc2c(c1)OCO2)C(=O)CNC(=O)c1ccco1)NC1CCCCC1 | 0.051 | 0.4 | 0.2 | 83* | 61*
Cc1ccc(-n2c(N)c(C(=O)N3CCCCC3)sc2=S)cc1 | 0.074 | 0.3 | 0.7 | 26 | 67*
c1ccc(-n2c(SCc3nc(-c4cccs4)no3)nnc2-c2ccco2)cc1 | -2.9 | 0.6 | 0.1 | 92* | 43
CCc1ccccc1N(CC(=O)O)S(C)(=O)=O | -0.63 | 1.1 | 1.2 | -19 | -14
COc1ccc(C(=O)NNC(=S)NC(=O)c2cc(-c3ccccc3)nc3ccccc23)cc1 | . | 0.9 | 0.6 | 42 | 8
C=CCn1c(CCNC(=O)c2cccs2)nnc1SCC(=O)Nc1cccc(F)c1 | -0.8 | 0.3 | 0.1 | 90* | 72*
CCOc1c(Br)cc(C2NS(=O)(=O)N=C3CCCCCN32)cc1OC (stereo unspecified) | 1.3 | 0.3 | 0.3 | 66* | 68*
CCOC(=O)N1CCN(C(=O)c2ccc(Cl)c(S(=O)(=O)N3CCOCC3)c2)CC1 | 1.2 | 1 | 0.9 | 9 | 1
C/C(Nc1cccc(F)c1)=C(/C#N)C(N)=O | 0.55 | 0.7 | 0.3 | 68* | 28
CCOC(=O)c1cc(-c2ccccc2)nn1CC1CC(c2cccnc2)=NO1 (stereo unspecified) | 0.43 | . | . | . | .
COc1ccc2c(c1)c1ncn(CCN3CCCC3)c(=O)c1n2C | . | 1.1 | 0.9 | 11 | -14
O=C(COC(=O)c1cc([N+](=O)[O-])ccc1NCc1ccccc1)NC1CCCc2ccccc21 (stereo unspecified) | -0.51 | 0.8 | 0.3 | 69* | 20
N#Cc1cc(N)ccc1Sc1ccc(Cl)cc1 | -3.6 | 0.5 | 1.9 | -87 | 50
CC(COc1ccccc1Cc1ccccc1)N1CCCCC1 (stereo unspecified) | -2.9 | . | . | . | .
CCC(=O)Nn1cnc2c(c1=O)C1(CCCCC1)Cc1ccccc1-2 | -1.2 | 0.6 | 1.1 | -9 | 42
CC(NC(=O)C12CC3CC(CC(C3)C1)C2)c1ccc2c(c1)OCCO2 (stereo unspecified) | 3.5* | 0.9 | 0.8 | 21 | 6
CCCSC1=C(C#N)C(c2ccc(OC)cc2)C2=C(CC(C)(C)CC2=O)N1 (stereo unspecified) | 0.33 | 0.9 | 0.8 | 16 | 13
COc1ccc(S(=O)(=O)N2CCC(C(=O)Nc3cccc(C(C)=O)c3)CC2)cc1C | -1.2 | 0 | 1.8 | -78 | 97*
CCC(=O)Oc1ccc(C(=O)Nc2ccc3c(c2)C(=O)N(C2CCCCC2)C3=O)cc1 | -1.3 | 0.8 | 0.4 | 58* | 24
SMILES | Cav3 T inh | CYP2C19 activ | CYP2C9 act | CYP2C9 inh | CYP2C19 inhib
C#Cc1ccc([C@@H]2C=C(C(=O)OCC=C)O[C@H](OCCCCO)C2)cc1 | -0.59 | . | . | . | .
O=C1/C(=C\c2ccccc2)CCc2c1[nH]c1ccccc21 | 0.18 | 0.1 | 0.7 | 26 | 91*
Cc1cc(Nc2ccccc2)nc(-c2ccccc2O)n1 | . | 1.2 | 1 | 5 | -18
COCCN1Cc2cccc(C(=O)NC(C)c3cccs3)c2C1=O (stereo unspecified) | 1 | 0.4 | 0.7 | 28 | 63*
Cc1ccc(NC(=O)COc2ccc(C(=O)NCCc3ccccc3)cc2)cc1 | -1.5 | . | . | . | .
Cc1ccc(CNC(=O)CN2C(=O)C3(OCCCO3)c3ccccc32)cc1 | 0.17 | 0.4 | 1.1 | -11 | 62*
